Laboratory results as given in PubChem BioAssay (Tox21).
Unmarked numbers belong to inactive results. Entries that show only a call come without a potency. Active and inactive are the calls of the source. Calls come from the whole dose curve.

Assay: G protein-coupled receptor (GPCR) small molecule agonists, calcium flux assay: HEK293 wild type cell line counter screen (AID 1920065)
Settings: HEK293 WT calcium flux, fluorescence, agonist mode; series mostly up to 57.6 µM
Excerpt: U.S. Tox21 Program National Center for Advancing Translational Sciences [NCATS] Division of Preclinical Innovation [DPI] U.S. Environmental Protection Agency [EPA] National Institutes of Environmental Health Sciences [NIEHS] National Toxicology Program [NTP] U.S. Food and Drug Administration [FDA] Assay overview: The increased intracellular calcium release that occurred upon G protein-coupled receptor (GPCR) activation led to the frequent use of calcium flux assays to detect GPCR activation. For the purpose of studying and screening compounds that may activate GPCR, receptor-overexpressing models were typically generated using Hek293 wild-type (WT) cells. In order to eliminate the compounds that may have induced calcium release for non-specific activation, a counter-assay utilizing calcium flux on Hek293 WT cells was performed. The data were formulated in order to serve as a control for any calcium flux detection utilizing Hek293 cells with either GPCR overexpression or gene modification. The procurement of Hek293 WT cells from ATCC. Fluorescence intensity can be utilized to determine the activation of the compound in a calcium flux assay. As a counter control, this cell line was utilized to screen the Tox21 10K compound library.
Assay Protocol Summary: Hek293 cells were dispensed at 1500cells/4uL/well in 1536-well black wall/clear bottom plates using a multidrop dispenser. After the assay plates were incubated at a 37 C/5% CO2 incubator for 18 hours, 4 uL of Calcium Dye Solution was added to each well. The plates were incubated at 37 C for 1 hour. For agonist mode, 23 nL of compounds dissolved in DMSO, positive control (ATP) or DMSO only was transferred to the assay plate by a pin tool station. The fluorescence intensity in the plates was measured using FDSS 7000EX kinetic plate reader with a filter set of Ex/Em=480/540 for 3 min at 1 sec intervals. Each test compound was measured at 15 concentrations and in triplicates.

SMILES | Potency | activation
COC(=O)c1cc(S(N)(=O)=O)ccc1OC | inactive | 
Cc1ncc(CSSCc2cnc(C)c(O)c2CO)c(CO)c1O | inactive | 
CO[C@@]1(NC(=O)CSC[C@@H](N)C(=O)O)C(=O)N2C(C(=O)O)=C(CSc3nnnn3C)CS[C@@H]21 | inactive | 
CC1(C)COCN1 | inactive | 
Cc1cccc(Cl)c1 | inactive | 
CC(C)(C)C(=O)OCOP(=O)(COCCn1cnc2c(N)ncnc21)OCOC(=O)C(C)(C)C | inactive | 
Cc1cccc(C)c1NC(=O)CN1CCCCCC1 | inactive | 
ClC(c1ccccc1)(c1ccccc1)c1ccccc1 | inactive | 
C=C(C)C(=O)NCCC[N+](C)(C)C | inactive | 
C1CCC(SSC2CCCCC2)CC1 | inactive | 
Nc1ncnc2c1ncn2[C@@H]1O[C@H](COP(=O)(O)O)[C@@H](O)[C@H]1O | inactive | 
Cc1ncsc1CCO | inactive | 
Cc1cccc(N(C)C(=S)Oc2ccc3ccccc3c2)c1 | inactive | 
Cc1ccc(C=O)cc1 | inactive | 
O=c1[nH]cnc2c1ncn2[C@@H]1O[C@H](CO)[C@@H](O)[C@H]1O | inactive | 
CCOC(=S)SSC(=S)OCC | inactive | 
O=C(O)C(=O)Nc1cccc(-c2nn[nH]n2)c1 | inactive | 
N=C(N)c1ccc2cc(OC(=O)c3ccc(N=C(N)N)cc3)ccc2c1 | inactive | 
CC(C(=O)O)c1cccc(C(=O)c2ccccc2)c1 (stereo not given) | inactive | 
CCC(=O)c1ccc(O)cc1 | inactive | 

SMILES | Potency | activation
Cc1cc(C)cc(N)c1 | inactive | 
CCCN[C@H]1CCc2nc(N)sc2C1 | inactive | 
O=C(O)/C=C/c1ccccc1 | inactive | 
O=C(O)[C@H](O)[C@@H](O)[C@H](O[C@@H]1O[C@H](CO)[C@H](O)[C@H](O)[C@H]1O)[C@H](O)CO | inactive | 
[Cl][Eu]([Cl])[Cl] | inactive | 
C/C=C(\C)C(=O)OC/C=C(\C)CCC=C(C)C | inactive | 
CCOCCOCC | inactive | 
CCCCCCCCCCCCCCCCI |  | 2.83% [at 11.8 µM]
O=C(COc1ccc(Cl)cc1)N1CCN(Cc2ccc3c(c2)OCO3)CC1 | inactive | 
CCC(=O)OCc1ccc(OC)cc1 | inactive | 
O=C(O)C[C@H](NC(=O)OCc1ccccc1)C(=O)O | inactive | 
Cc1ccc(C(=O)O)cc1 | inactive | 
CN1N=C(C(N)=O)CCC1=O | inactive | 
CC(C)(C)S | inactive | 
O=C1NCCN1CCO | inactive | 
Cc1c(C(=O)c2c[nH]n(C)c2=O)ccc(S(C)(=O)=O)c1C1=NOCC1 | inactive | 
CCCCCCCCC1CCC(=O)O1 (stereo not given) | inactive | 
Cn1cnc2c1c(=O)[nH]c(=O)n2C | inactive | 
COc1cccc(OC)c1O | inactive | 
O=C1c2ccccc2CCc2ccccc21 | inactive | 
